ADAM17 inh: inhibitors of human ADAM17. P78536. recombinant ADAM17, EDANS/DABCYL FRET peptide cleavage. inhibition, % at 6.95 µM. 0.83% of 370,000 active. AID 720648;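 active = inhibition above the mean of compounds lying between control limits plus 3 SD, set per campaign, cut at about 8.5% in these data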;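 also: 0% = DMSO-only wells as the low control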
proKLK7 act: proKLK7 (human) activation, primary screen; P49862; purified proKLK7, EDANS-DABCYL substrate fluorescence; 100% is mature enzyme control, 0% vehicle; activation, % at 7 µM; 0.9% of 370,000 active;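 active = activation above the mean of all tested compounds plus 3 SD, computed per campaign excluding outliers beyond control limits, cut at about 13% in these data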
PLCb3 inh: blocks human PLC-beta3 enzyme activity | Purified PLC-beta3, fluorogenic substrate, fluorescence | Q01970 | inhibition, % at 12.2 µM | 0.18% of 370,000 active; in the data active = inhibition above about 11%;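 also: 0% = median of compound wells on plate and 100% = full blocker control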
ADAM10 inh: inhibits human ADAM10 | O14672 | 0.62% of 370,000 active | inhibition, % at 7 µM | AID 720582 | recombinant ADAM10, EDANS/DABCYL FRET peptide cleavage, 3 h;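 active = inhibition above a per-campaign cutoff equal to the mean of compounds falling between control-based bounds plus 3 SD, cut at about 20% in these data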;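 also: 0% = DMSO wells while the 100% control is not disclosed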
PLC-gamma1 inh: blocks human PLC-gamma1 enzyme activity; 0.84% of 370,000 active; purified PLC-gamma1, fluorogenic substrate, fluorescence; P19174; inhibition, % at 12.2 µM; in the data active = inhibition above about 9.5%
ADAM10 confirm: human ADAM10 inhibition, confirmation; shares compounds with ADAM10 inh; ADAM10 QFRET peptide cleavage, EDANS fluorescence; inhibition, % at 6.95 µM; 1% of 2,100 active; AID 743208;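 active = inhibition above about 20% chosen separately for each screening run, limit read from the data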;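 also: 0% = DMSO wells and 100% = marimastat wells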
ADAM17 counter: counter-screen for ADAM10 exosite inhibitors: inhibitors of human ADAM17; shares compounds with ADAM10 inh; ADAM17 QFRET peptide cleavage, EDANS fluorescence; inhibition, % at 6.95 µM; 0.5% of 2,100 active; AID 743214;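 active = mean triplicate inhibition above the solvent-only control wells' mean plus 3 SD, cut at about 12% in these data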;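 also: 0% = DMSO wells and 100% = marimastat wells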
Numbers without * were called inactive; i = inactive; . = no result shown. An excerpt weighted towards active compounds, which were near 2.9% of everything screened.

SMILES	ADAM17 inh	proKLK7 act	PLCb3 inh	ADAM10 inh	PLC-gamma1 inh	ADAM10 confirm	ADAM17 counter
CCNC(=O)N(C)[C@H]1C[C@H]2c3[nH]c4c(-c5cccc(C)c5)cccc4c3CCN2C[C@H]1[C@H](C)O	-20	0	-196	-59	-148	.	.
CC(C)COc1ccc(CNC(=S)Nc2ccccc2)cc1Cl	5	0	-5	21*	0	10	2
COC(=O)[C@]12C[C@H](CC(=O)NCc3cccc(C(F)(F)F)c3)C(=O)N(Cc3ccc4c(c3)OCO4)C1=C[C@H](C(C)C)O[C@@H]2C1CC1	8	0	3	20*	-1	7	3
COc1ccccc1NC(=O)c1ccccc1NC(=O)c1cccs1	2	1	0	21*	1	2	0
Cc1ccc(CSc2nnc(CNc3ccc(F)cc3)o2)cc1	5	1	2	26*	-1	2	1
O=C(NC1CCCC1)N[C@@H]1C=C[C@@H](CC(=O)N2CCOCC2)O[C@@H]1CO	0	1	5	-8	1	.	.
CCN(CC)C(=O)COC(=O)c1cc(-c2ccc(OC)cc2)nc2ccccc12	-137	0	-12	-317	i	.	.
COc1ccc(-c2nnc(N(C)C(=O)C3CCOC3)s2)cc1 (stereo not drawn)	-5	1	0	-4	0	.	.
CC(C)COP(=O)(OCC(C)C)C(O)c1ccc(N(C)C)cc1 (stereo not drawn)	-4	1	-3	-1	0	.	.
CC1(C(=O)NS(=O)(=O)c2ccccc2Cl)CCN1C(=O)CCC1CCCC1 (stereo not drawn)	4	0	1	3	9	.	.
COc1ccc(CC2CCN(c3ncnc4sccc34)CC2)cc1	0	.	-7	4	-1	.	.
O=C1NC[C@H](c2ccccc2)OC(=O)[C@@H](Cc2ccc(F)cc2)CC/C=C/C[C@@H]1CC(=O)N(CCO)Cc1ccccc1	6	0	5	23*	7	0	2
COc1ccccc1-n1c(SCC(=O)c2ccc(O)cc2O)nc2cc([N+](=O)[O-])ccc21	8	0	-6	26*	-7	9	3
C#CCN(C[C@@H]1[C@@H](OC(=O)NCc2ccc(OC)c(OC)c2)[C@@H](OC(=O)NCc2ccc(OC)c(OC)c2)Cn2c(=O)n(CCCCCC)c(=O)n21)S(=O)(=O)c1ccc(C)cc1	9	1	2	21*	0	12	3
C#CC1(O)CCCC2C3CCC4CC(OC(C)=O)CCC4(C)C3C(=O)CC21C (stereo not drawn)	2	0	2	24*	2	2	0
C[C@@H]1CCCCO[C@@H](CN(C)C(=O)Nc2ccc(F)cc2)[C@@H](C)CN([C@H](C)CO)C(=O)c2cc(NC(=O)Nc3ccc4c(c3)OCO4)ccc2O1	1	0	1	4	1	.	.
O=C1[C@H]2[C@@H](c3ccc(F)cc3)N3C(=O)N(c4ccccc4)C(=O)[C@@]3(Cc3ccccc3)[C@H]2C(=O)N1C1CCCCC1	7	0	3	24*	2	1	1
CCOC(=O)c1c(CN2CCN(c3ccccc3)CC2)oc2cc(Br)c(O)cc12	7	1	-7	21*	3	5	2
CN(CC(=O)Nc1ccc(Cl)cc1)C(=O)c1cc(-c2cccs2)nn1-c1ccccc1	2	1	-10	-7	1	.	.
CCOc1ccc(C(C)=O)cc1CSC(=N)N	-9	0	-7	-6	5	.	.
CS(=O)(=O)N(CC(=O)Nc1ccccc1Sc1ccccc1)c1cccc(Br)c1	11*	0	-2	25*	3	12	4
COc1cccc(OCc2cc(C(=O)NCc3cnc4ccccn34)no2)c1	0	0	-10	-6	-4	.	.
CC(Oc1ccc(Br)cc1)C(=O)Nc1cc(Cl)ccc1N1CCN(C)CC1 (stereo not drawn)	5	1	0	20*	6	1	0
COc1ccc(-c2c(C)oc3c(CN4CCN(CCO)CC4)c(O)ccc3c2=O)cc1OC	-129	11	-306	i	-258	.	.
CC(COc1cc(F)cc(F)c1)CN1CCC(C(O)(c2ccccc2)c2ccccc2)CC1 (stereo not drawn)	5	0	8	3	3	.	.
SMILES	ADAM17 inh	proKLK7 act	PLCb3 inh	ADAM10 inh	PLC-gamma1 inh	ADAM10 confirm	ADAM17 counter
Cc1ccc(S(=O)(=O)n2ccc(-c3c(-c4ccc(Cl)cc4)noc3C)n2)cc1	1	0	2	3	1	.	.
O=C(O)c1cccc(NC(=S)N/N=C/c2ccccc2OCc2ccc(Br)cc2)c1	-1	0	-18	23*	-8	3	1
Cc1ccc(S(=O)(=O)N2[C@@H](c3ccc(Cl)cc3)C(C(=O)O)=CC[C@H]2c2ccc(C(C)C)cc2)cc1	1	0	-5	21*	-1	1	0
COc1cc(C(C#N)N2CCC(c3ccccc3)=N2)ccc1O (stereo not drawn)	-5	0	-11	-13	2	.	.
CC(=O)N1CCc2c1cccc2S(=O)(=O)NC(CC(C)C)C(=O)Nc1ccc(Cl)c(Cl)c1 (stereo not drawn)	2	0	-1	5	0	.	.
CN(C(=O)c1cccc(NC(=O)Cc2ccc(NC(=O)C3CCN(S(=O)(=O)c4cccc([N+](=O)[O-])c4)CC3)cc2)c1)C1CCCC1	4	0	-2	6	-1	.	.
O=C(Nc1ccccc1N1CCCC1)c1ccccc1Cl	3	0	4	23*	3	0	0
COc1cccc(CN2C(=O)[C@H]3Cc4c([nH]c5ccccc45)C(C)(C)N3C2=O)c1	5	1	-5	21*	-4	3	1
S=c1[nH]nc(CSc2nc3ccccc3s2)o1	6	0	-5	25*	-3	-3	0
Cc1[nH]n(-c2ccccc2)c(=O)c1C(=O)c1ccccc1	0	0	2	-8	4	.	.
CCCCn1c(N)c(N(CC)C(=O)c2ccc(N3CCCC3=O)cc2)c(=O)[nH]c1=O	-4	1	-7	-4	-3	.	.
Cc1cc(C)nc(SCCn2c(N3CC(C)OC(C)C3)nc3c2c(=O)n(C)c(=O)n3C)n1 (stereo not drawn)	-5	-1	-6	-4	0	.	.
Cc1cc(Cl)ccc1OCC(=O)N/N=C/c1ccc[nH]1	0	.	2	4	-1	.	.

Screening data: PubChem BioAssay, The Scripps Research Institute Molecular Screening Center
